From the supplement of paper PMC12669032
Unmarked numbers belong to inactive results.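 Rule for the calls: active = AUC reduced over 20% with Padj below 0.05 in at least 2 of 3 replicates; inactive = otherwise.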

Columns and labels:
Assay in all cases: growth AUC relative to DMSO control (median of replicates) (fraction); higher = more growth (less inhibition), active = hit call of the paper
Conditions in all cases: 20 µM; 24 h
Coprococcus comes = test system: Coprococcus comes
Summary of the method: (§1)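 Gut bacterial monocultures were grown anaerobically at 37 °C in mGAM, starting at OD600 0.05, with 20 µM compound (1% DMSO) in round-bottom 96-well plates under pierced gas-permeable seals. OD600 was read hourly for 24 h. Area under the growth curve (minimum OD set to 0) was normalised to the plate median of DMSO controls, or to row and column medians on the industrial chemical plate. The value is the median of three biological replicates grown on separate days.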

Escherichia coli ED1a = test system: Escherichia coli ED1a
Summary of the method: as §1

Escherichia coli IAI1 = test system: Escherichia coli IAI1
Summary of the method: as §1

Eubacterium rectale = test system: Eubacterium rectale
Summary of the method: as §1

[1] = test system: Fusobacterium nucleatum subsp. animalis
Summary of the method: as §1

Lactobacillus gasseri = test system: Lactobacillus gasseri
Summary of the method: as §1

Lactobacillus paracasei = test system: Lactobacillus paracasei
Summary of the method: as §1

Odoribacter splanchnicus = test system: Odoribacter splanchnicus
Summary of the method: as §1

[2] = test system: Parabacteroides distasonis
Summary of the method: as §1

Parabacteroides merdae = test system: Parabacteroides merdae
Summary of the method: as §1

Roseburia intestinalis = test system: Roseburia intestinalis
Summary of the method: as §1

Streptococcus salivarius = test system: Streptococcus salivarius
Summary of the method: as §1

| Compound | growth AUC (Coprococcus comes) | growth AUC (Escherichia coli ED1a) | growth AUC (Escherichia coli IAI1) | growth AUC (Eubacterium rectale) | growth AUC [1] | growth AUC (Lactobacillus gasseri) | growth AUC (Lactobacillus paracasei) | growth AUC (Odoribacter splanchnicus) | growth AUC [2] | growth AUC (Parabacteroides merdae) | growth AUC (Roseburia intestinalis) | growth AUC (Streptococcus salivarius) |
| --- | --- | --- | --- | --- | --- | --- | --- | --- | --- | --- | --- | --- |
| COP(=O)(OC)C(O)C(Cl)(Cl)Cl (stereo not given) | 1.03 | 1.02 | 1.01 | 1.08 | 0.973 | 1 | 1.02 | 0.965 | 1.04 | 1 | 1 | 1.02 |
| CCCSP(=S)(OCC)Oc1ccc(Cl)cc1Cl (stereo not given) | 1 | 1.05 | 1.01 | 1.04 | 1.11 | 1.01 | 0.984 | 0.778 | 0.984 | 1.01 | 1.08 | 0.973 |
| CO/N=C(/C(=O)OC)c1ccccc1CO/N=C(\C)c1cccc(C(F)(F)F)c1 | 0.976 | 0.978 | 0.985 | 0.973 | 0.953 | 1.1 | 0.831 | 1.01 | 0.887 | 0.901 | 1.06 | 0.998 |
| COP(=S)(OC)Oc1c(Cl)cc(C)cc1Cl | 0.99 | 0.983 | 0.99 | 1 | 0.971 | 0.925 | 1.06 | 0.97 | 0.96 | 0.998 | 0.912 | 0.972 |
| COP(=S)(Oc1cc(Cl)c(Br)cc1Cl)c1ccccc1 (stereo not given) | 1.02 | 1.01 | 0.992 | 0.893 | 1.03 | 0.852 | 0.982 | 1.03 | 0.957 | 1.01 | 1.04 | 1.05 |
| Cc1cnc(C2=NC(C)(C(C)C)C(=O)N2)c(C(=O)O)c1 (stereo not given) | 1 | 0.999 | 1.01 | 0.985 | 0.976 | 1.04 | 0.939 | 0.953 | 1.07 | 1.02 | 0.997 | 1.03 |
| O=[N+]([O-])c1cc(Cl)ccc1Cl | 0.935 | 0.983 | 0.979 | 1.04 | 1.04 | 0.872 | 1.05 | 1.04 | 1.01 | 0.987 | 0.931 | 0.981 |
| Clc1ccc(C(c2ccc(Cl)cc2)C(Cl)(Cl)Cl)cc1 | 0.964 | 0.963 | 0.979 | 0.878 | 0.916 | 0.487 | 0.908 | 0.709 | 0.258 (active) | 0.69 (active) | 0.941 | 0.897 |
| CCCCCCCC(=O)Oc1c(I)cc(C#N)cc1I | 0.995 | 0.985 | 0.896 | 1.09 | 1.16 | 0.89 | 1.01 | 0.91 | 0.91 | 0.908 | 0.957 | 0.805 |
| C=CCOC(Cn1ccnc1)c1ccc(Cl)cc1Cl.O=S(=O)(O)O (stereo not given) | 0.184 (active) | 0.973 | 0.954 | 0.0325 (active) | 0.925 | 0.962 | 0.881 | 0.985 | 0.951 | 0.89 | 0.261 (active) | 0.953 |
| CC(C)N(C(=O)CCl)c1ccccc1 | 0.961 | 0.982 | 1.02 | 0.923 | 0.911 | 1.17 | 0.946 | 0.942 | 0.992 | 0.982 | 0.963 | 1.04 |
| CC(C)C(C(=O)OC(C#N)c1cccc(Oc2ccccc2)c1)c1ccc(Cl)cc1 (stereo not given) | 1 | 1.01 | 0.963 | 0.901 | 1.02 | 0.9 | 1.11 | 0.893 | 1.01 | 0.974 | 0.929 | 0.988 |
| CCCSC(=O)N(CCC)CCC | 0.994 | 0.974 | 0.985 | 1.01 | 1 | 1.01 | 0.954 | 1.01 | 0.995 | 0.991 | 0.994 | 1.04 |
| CCCCC(CC)COC(=O)c1ccccc1C(=O)OCC(CC)CCCC (stereo not given) | 0.999 | 0.983 | 0.977 | 1.02 | 1 | 0.892 | 1.07 | 1.1 | 0.985 | 0.965 | 0.971 | 0.967 |
| CCCCOC(=O)c1ccccc1C(=O)OCCCC | 1 | 1 | 0.962 | 1.07 | 1.06 | 0.911 | 0.986 | 1.07 | 0.759 (active) | 0.964 | 0.953 | 1.02 |
| CNC(=O)N(C)c1nnc(C(C)(C)C)s1 | 0.995 | 0.99 | 0.945 | 0.931 | 0.969 | 1.16 | 0.941 | 0.963 | 0.973 | 1 | 1.03 | 0.959 |
| C[C@@H](Oc1ccc(Oc2nc3ccc(Cl)cc3o2)cc1)C(=O)O | 1.04 | 1.01 | 1.02 | 1.07 | 1.01 | 0.968 | 0.983 | 1.09 | 1.03 | 1.03 | 1.04 | 0.925 |
| O=c1c2cc(F)ccc2nc(-n2cncn2)n1-c1ccc(Cl)cc1Cl | 0.999 | 0.987 | 0.99 | 0.963 | 0.976 | 1.05 | 0.634 | 0.977 | 1.02 | 0.93 | 0.975 | 1.02 |
| CCCCCCCCSC(=O)Oc1cc(Cl)nnc1-c1ccccc1 | 0.98 | 0.976 | 0.972 | 0.868 | 0.914 | 1.02 | 1.04 | 0.905 | 0.99 | 0.967 | 1.06 | 0.963 |
| Cc1cc(OC(=O)N(C)C)nn1C(=O)N(C)C | 1.03 | 0.996 | 0.971 | 1.01 | 1.03 | 0.992 | 0.963 | 0.935 | 1.11 | 0.966 | 1.06 | 0.971 |
| CNC(=O)c1cc(C#N)cc(C)c1NC(=O)c1cc(Br)nn1-c1ncccc1Cl | 0.996 | 1.01 | 1.02 | 0.972 | 0.88 | 1.12 | 1.02 | 0.99 | 1.02 | 0.983 | 0.961 | 1.04 |
| CNC(=O)O/N=C(\SC)C(=O)N(C)C | 0.971 | 0.985 | 0.987 | 1 | 0.979 | 1.09 | 0.883 | 0.975 | 0.99 | 0.973 | 0.997 | 1.02 |
| CC(Oc1cc(Cl)c(Cl)cc1Cl)C(=O)O (stereo not given) | 0.987 | 0.978 | 0.953 | 0.964 | 0.889 | 1.04 | 1 | 1.02 | 0.955 | 0.986 | 0.935 | 0.976 |
| COc1ccccc1N | 0.993 | 1 | 1 | 1.08 | 1.04 | 1.02 | 1.02 | 1.16 | 1.28 | 1.02 | 1.03 | 0.998 |
| CCS(=O)(=O)c1nc2ccccn2c1S(=O)(=O)NC(=O)Nc1nc(OC)cc(OC)n1 | 1.04 | 0.99 | 1.01 | 0.999 | 0.977 | 0.88 | 1.01 | 1.05 | 1.02 | 1.02 | 1.01 | 1.03 |
